Test results as given in PubChem BioAssay (NCATS).
Records with an inconclusive call do not appear. Active and inactive are the calls of the source. Unless noted, the call rests on the fitted dose curve; in most records, active means well fitted curve in the direction sought with a large enough effect; inconclusive means small, poorly fitted or top-dose-only effect, or another doubt; inactive means no such curve, though single readings can be large; an effect the other way counts as inactive or inconclusive.

How the values were obtained:
[1] = molecular target: Rap guanine nucleotide exchange factor 3 (Homo sapiens) (UniProt O95398); test: Confirmatory qHTS for antagonist of cAMP-regulated guanine nucleotide exchange factor 3 (EPAC1) (AID 1645880); conditions: EPAC1 Rap1B-BODIPY-GDP exchange, fluorescence; activity, negative = inhibition: at 115 µM (top of the series); further: nearly all actives have a fitted effect of over 55% in size; further: potency means the concentration at half of the fitted maximal effect;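 on activity, negative = inhibition: plate controls were DMSO only for no effect and full effect of the ATA control for full effect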
Outline: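 Released BODIPY-GDP fluoresces less than Rap1-bound BODIPY-GDP; the signal is followed at 480/540 nm at 5-min intervals over 30 min, after 5 min at room temperature. Reactions contain 100 nM EPAC1, 250 nM RAP1B-BODIPY-GDP and 50 uM GDP; results are normalized to ATA and DMSO.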

[2] = molecular target: Rap guanine nucleotide exchange factor 3 (Homo sapiens) (UniProt O95398); test: Confirmatory qHTS for agonist of cAMP-regulated guanine nucleotide exchange factor 3 (EPAC1) (AID 1645881); further: nearly all actives have a fitted effect of over 75% in size; further: potency means the concentration at half of the fitted maximal effect
[3] = molecular target: Rap guanine nucleotide exchange factor 4 (Homo sapiens) (UniProt Q8WZA2); test: Confirmatory qHTS for agonist of cAMP-regulated guanine nucleotide exchange factor 4 (EPAC2) (AID 1645884);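 further: nucleotide exchange releases bodipy-GDP from Rap1 and this lowers its fluorescence; nearly all actives have a fitted effect of over 65% in size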; further: potency means the concentration at half of the fitted maximal effect
[4] = molecular target: Rap guanine nucleotide exchange factor 3 (Homo sapiens) (UniProt O95398); test: Counterscreen qHTS for antagonist of cAMP-regulated guanine nucleotide exchange factor 3 (EPAC1) (AID 1645888); further: % of control where 0% means no effect
Outline: (§1)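 Rap1B–BODIPY-GDP (250 nM) with 50 uM GDP; compounds pin-transferred to 9.74 nM–152 uM final (activator) or from 7.32 nM upwards (inhibitor). Fluorescence Ex/Em 480/540 nm read at 5 and 30 min, then after adding cAMP or buffer, at room temperature.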

[5] = molecular target: Lysosomal acid glucosylceramidase (Homo sapiens) (UniProt P04062); test: Glucocerebrosidase-p2 (AID 348; in the data active means potency below about 10 µM; further: potency means the concentration at half of the fitted maximal effect); conditions: purified GBA, blue fluorogenic substrate, 40 min
Outline: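 Normal human glucocerebrosidase (0.2 nM) with blue fluorogenic substrate (80 uM final) in citrate/phosphate pH 5.9 with 10mM sodium taurocholate, 0.01% tween-20; 40 min RT, NaOH/glycine stop; fluorescence Ex 365/Em 440; AC50 from a titration from 0.6 nM upwards.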

[6] = AP1 Signaling Pathway (AID 357; active means well fitted curve in either direction with a large enough effect, not every such curve was filed as active;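 further: ME-180 reporter cells stimulated with EGF at its EC50 level; on the % scale 0 is the no-effect control and ±100 the full control effect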); conditions: ME-180 (cervical carcinoma) AP-1-bla reporter, EGF-induced, beta-lactamase ratio, 5 h; at 7.69 µM (top of the series) unless noted
Outline: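 Cells are seeded overnight, exposed to compound titrations and an EC50 level of EGF for 5 hours at 37 °C, then loaded with CCF4 dye for 2.5 hours. Beta-lactamase activity under the AP-1 element is read as a blue/green ratio.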

[7] = molecular target: Cytochrome P450 1A2 (Homo sapiens) (UniProt P05177); test: p450-cyp1a2 (AID 410; calls by dose curve; further: potency means the concentration at half of the fitted maximal effect)
Outline: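 Luminescent demethylation readout: Luciferin-ME (100uM, equal to Km) turned over by 20nM CYP1A2 for 60 min at room temperature after NADPH regeneration addition, following 10 min compound preincubation. Normalization used 57 uM furafylline as full inhibition.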

[8] = NFAT Signaling Pathway (AID 444; active means well fitted curve in either direction with a large enough effect, not every such curve was filed as active;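 further: carbachol stimulus at about its EC50 of 1 µM final; on the % scale 0 is the no-effect control and ±100 the full control effect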); conditions: Jurkat NFAT-bla M1, carbachol, beta-lactamase ratio, 5 h; at 7.69 µM (top of the series) unless noted
Outline: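 Jurkat cells with NFAT-driven β-lactamase reporter and co-expressed M1 receptor, stimulated with carbachol (final 1 uM, ~EC50), compound titration, 5 h at 37 °C. CCF4 loaded 1 h at RT; 460/530 nm ratio gave %activity and AC50.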

[9] = Stat Signaling Pathway (AID 446; active means well fitted curve in either direction with a large enough effect, not every such curve was filed as active;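 further: ME-180 cervical cancer cells given 40 pM IL-6 alongside compound; SIE-controlled beta-lactamase reporter measured as 460/530 nm FRET emission ratio; on the % scale 0 is the no-effect control and ±100 the full control effect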)
Outline: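 Normalization used AC90 stimulation (300 pM IL-6) and AC90 inhibition (125 nM pan-JAK inhibitor at 40 pM IL-6). The underlying signal is SIE-driven beta-lactamase in ME-180 cells after 5 h IL-6 exposure with compound.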

[10] = molecular target: Glucocorticoid receptor (Homo sapiens) (UniProt P04150); test: GR-GFP Redistribution (AID 450;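 active means compounds whose dose series gives a full or clear partial fitted curve of increased nuclear translocation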; further: potency means the concentration at half of the fitted maximal effect); conditions: U2OS GR-GFP nuclear translocation, laser cytometry, 2 h
[11] = molecular target: Glucocorticoid receptor (Homo sapiens) (UniProt P04150); test: GR-EFC Redistribution (AID 451; calls by dose curve; further: potency means the concentration at half of the fitted maximal effect); conditions: CHO-K1 GR-EFC translocation, beta-gal luminescence, 2 h
Outline: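 CHO-K1 cells expressing nuclear EA and GR-ED fragments of b-gal; compounds titrated up to 46 uM final, 2 h at 37 C. GR nuclear translocation read as complemented b-gal luminescence after 1 h RT detection.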

[12] = molecular target: Mitogen-activated protein kinase 10 (Mus musculus) (UniProt Q61831); test: JNK3 AlphaScreen Assay (AID 530; active means well fitted curve in either direction with a large enough effect, not every such curve was filed as active;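 further: kinase came from lysate of stimulated human HepG2 cells; signal reports phosphorylation of biotinylated GST-cJun 1-79 at Ser73 with 10 µM ATP; on the % scale 0 is the no-effect control and ±100 the full control effect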)
Outline: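 Activity was read by AlphaScreen after JNK3-containing HepG2 lysate (cytokine pre-activated) phosphorylated biotinylated GST-cJun with 10 uM ATP at room temperature. Phospho-Ser73 cJun antibody with Protein-A acceptor beads provided detection.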

[13] = molecular target: Cytochrome P450 3A4 (Homo sapiens) (UniProt P08684); test: qHTS Assay for Activators of Cytochrome P450 3A4 (AID 885); further: nearly all actives have a fitted effect of over 65% in size
Outline: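 Human CYP3A4 dealkylates Luciferin-PPXE to luciferin, which luciferase detection converts to light. Substrate was at its KM (25uM), buffer 200mM KPO4, reaction 60 min at RT.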

[14] = molecular target: Rap guanine nucleotide exchange factor 4 (Homo sapiens) (UniProt Q8WZA2); test: Confirmatory qHTS for antagonist of cAMP-regulated guanine nucleotide exchange factor 4 (EPAC2) (AID 1645885); further: nearly all actives have a fitted effect of over 25% in size; further: potency means the concentration at half of the fitted maximal effect
[15] = molecular target: Cytochrome P450 3A4 (Homo sapiens) (UniProt P08684); test: qHTS Assay for Inhibitors and Substrates of Cytochrome P450 3A4 (AID 884); further: potency means the concentration at half of the fitted maximal effect; nearly all actives have a fitted effect of over 50% in size
Outline: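 Luminescent readout of luciferin produced by CYP3A4 (20 nM) dealkylation of Luciferin-PPXE, 25 uM (its KM). NADPH-driven reaction ran 60 min at RT after 10 min compound preincubation; data scaled to 57 uM ketoconazole as 100% inhibition.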

[16] = Confirmation and Secondary Assay for Modulators of Hemoglobin Beta Chain Splicing at IVS2 654 locus (AID 910);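 further: HeLa cells stably carrying EGFP split by mutant beta-globin IVS2-654 intron; % of control where 0% means no effect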
Outline: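 HeLa cells stably expressing EGFP interrupted by β-globin IVS2-654 intron, seeded overnight in Opti-MEM/2% FCS, then treated 2 days at 37 °C. Restored splicing read as total peak GFP intensity per well by laser scanning cytometry (488 nm excitation, 500–520 nm emission); 500 nM antisense PNA as control.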

[17] = Confirmation and Secondary Assay for Modulators of Hemoglobin Beta Chain Splicing at IVS2 705 locus (AID 930);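 further: HeLa cells stably expressing the EGFP-705 splicing reporter; % of control where 0% means no effect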
Outline: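 Restored EGFP fluorescence after 2-day compound exposure reports splicing correction in IVS2-705 EGFP reporter HeLa cells; positive control was 500 nM splice-blocking PNA oligo. Signal measured as well total peak GFP intensity (488 nm excitation).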

[18] = molecular target: Cytochrome P450 2D6 (Homo sapiens) (UniProt P10635); test: qHTS Assay for Inhibitors and Substrates of Cytochrome P450 2D6 (AID 891); further: potency means the concentration at half of the fitted maximal effect; nearly all actives have a fitted effect of over 60% in size
Outline: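 Luminescent read-out of luciferin formed by 5 nM human CYP2D6 demethylating 30 uM Luciferin-ME EGE (Km level) over 60 min at room temperature after NADPH regeneration addition. Data normalized to full inhibition by 1.43 uM quinidine.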

[19] = molecular target: Cytochrome P450 2C19 (Homo sapiens) (UniProt P33261); test: qHTS Assay for Inhibitors and Substrates of Cytochrome P450 2C19 (AID 899); further: potency means the concentration at half of the fitted maximal effect; nearly all actives have a fitted effect of over 60% in size
Outline: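 5 nM human CYP2C19 with 10uM Luciferin-H EGE (at KM) in 50mM KPO4, compound preincubated 10 min at 37C, then NADPH regeneration for 60 min at 37C. Luciferin read by luminescence after detection reagent; normalized to 57uM ketoconazole as full inhibition.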

[20] = molecular target: Dual specificity protein kinase CLK4 (Homo sapiens) (UniProt Q9HAZ1); test: qHTS Assay for Inhibitors of CDC-like Kinase 4 (Kinase-Glo Assay) (AID 1770); further: potency means the concentration at half of the fitted maximal effect; nearly all actives have a fitted effect of over 65% in size
Outline: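 Luminescent ATP-depletion read-out (Kinase-Glo) after 4.5 h room-temperature reaction of Clk4 (25 nM final) with RS peptide (100 uM) and ATP (1 uM), pH 7.5 Tris buffer with MgCl2 and DTT.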

[21] = molecular target: Dual specificity protein kinase CLK4 (Homo sapiens) (UniProt Q9HAZ1); test: qHTS Assay for Inhibitors of CDC-like Kinase 4 (ADP-Glo Assay) (AID 1771); further: potency means the concentration at half of the fitted maximal effect; nearly all actives have a fitted effect of over 70% in size
Outline: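 ADP production was read by ADP-Glo luminescence after residual ATP depletion, following 1 h room-temperature reaction of 25 nM Clk4, 1 uM ATP and 100 uM RS peptide with MgCl2, EGTA, DTT and Triton X-100.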

[22] = molecular target: Dual specificity protein kinase CLK4 (Homo sapiens) (UniProt Q9HAZ1); test: qHTS Assay for Inhibitors of CDC-like Kinase 4 (ADP-FP Assay) (AID 1795); further: potency means the concentration at half of the fitted maximal effect; nearly all actives have a fitted effect of over 60% in size
Outline: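 Kinase activity was measured as ADP production using Transcreener orange tracer (4 nM) and ADP antibody (1 ug/mL) fluorescence polarization, with ADP calculated from a calibration curve. The 1 h reaction contained 6.25 nM Clk4, 1 uM ATP and 100 uM RS peptide at pH 7.5 with Mg2+.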

[23] = molecular target: Tumor susceptibility gene 101 protein (Homo sapiens) (UniProt Q99816); test: qHTS Assay for Iinhibitors of HIV-1 Budding by Blocking the Interaction of PTAP/TSG101: Hit Validation (AID 651600); further: potency means the concentration at half of the fitted maximal effect; nearly all actives have a fitted effect of over 70% in size
Outline: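 FITC-PTAP peptide (50 nM final) binding to Tsg101 binding domain (10 uM final) was measured by polarization after 20 min at r.t. with compounds, in 10 mM HEPES pH 7.5 buffer with 0.15 M NaCl and 0.01% Tween 20.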

[24] = molecular target: Rap guanine nucleotide exchange factor 3 (Homo sapiens) (UniProt O95398); test: Counterscreen qHTS for agonist of cAMP-regulated guanine nucleotide exchange factor 3 (EPAC1) (AID 1645889); further: potency means the concentration at half of the fitted maximal effect; nearly all actives have a fitted effect of over 40% in size
Outline: as §1

Sequence of Glucocorticoid receptor (Homo sapiens) (P04150 whole entry, looked up, the tested form may be a part): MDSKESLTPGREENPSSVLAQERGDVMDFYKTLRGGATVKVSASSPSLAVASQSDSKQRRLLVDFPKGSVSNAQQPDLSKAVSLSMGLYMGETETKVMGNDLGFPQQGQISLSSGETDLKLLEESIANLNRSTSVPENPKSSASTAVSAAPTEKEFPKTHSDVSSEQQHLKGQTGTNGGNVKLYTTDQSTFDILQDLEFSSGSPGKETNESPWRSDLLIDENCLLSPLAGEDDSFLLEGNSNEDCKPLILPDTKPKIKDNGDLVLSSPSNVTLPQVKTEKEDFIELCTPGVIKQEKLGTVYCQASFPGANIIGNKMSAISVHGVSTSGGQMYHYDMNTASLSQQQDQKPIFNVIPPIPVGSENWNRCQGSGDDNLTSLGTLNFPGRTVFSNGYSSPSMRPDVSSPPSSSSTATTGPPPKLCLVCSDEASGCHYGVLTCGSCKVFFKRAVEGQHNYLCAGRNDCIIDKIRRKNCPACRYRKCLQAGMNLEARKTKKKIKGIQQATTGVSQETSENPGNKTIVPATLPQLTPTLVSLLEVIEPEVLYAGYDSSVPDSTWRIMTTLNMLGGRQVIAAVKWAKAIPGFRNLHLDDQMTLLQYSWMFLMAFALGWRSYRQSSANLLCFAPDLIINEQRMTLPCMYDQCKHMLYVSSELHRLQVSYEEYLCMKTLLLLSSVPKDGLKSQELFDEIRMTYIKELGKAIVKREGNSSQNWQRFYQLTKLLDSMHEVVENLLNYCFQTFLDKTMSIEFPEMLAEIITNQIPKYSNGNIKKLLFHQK
Sequence of Rap guanine nucleotide exchange factor 3 (Homo sapiens) (O95398 whole entry, looked up): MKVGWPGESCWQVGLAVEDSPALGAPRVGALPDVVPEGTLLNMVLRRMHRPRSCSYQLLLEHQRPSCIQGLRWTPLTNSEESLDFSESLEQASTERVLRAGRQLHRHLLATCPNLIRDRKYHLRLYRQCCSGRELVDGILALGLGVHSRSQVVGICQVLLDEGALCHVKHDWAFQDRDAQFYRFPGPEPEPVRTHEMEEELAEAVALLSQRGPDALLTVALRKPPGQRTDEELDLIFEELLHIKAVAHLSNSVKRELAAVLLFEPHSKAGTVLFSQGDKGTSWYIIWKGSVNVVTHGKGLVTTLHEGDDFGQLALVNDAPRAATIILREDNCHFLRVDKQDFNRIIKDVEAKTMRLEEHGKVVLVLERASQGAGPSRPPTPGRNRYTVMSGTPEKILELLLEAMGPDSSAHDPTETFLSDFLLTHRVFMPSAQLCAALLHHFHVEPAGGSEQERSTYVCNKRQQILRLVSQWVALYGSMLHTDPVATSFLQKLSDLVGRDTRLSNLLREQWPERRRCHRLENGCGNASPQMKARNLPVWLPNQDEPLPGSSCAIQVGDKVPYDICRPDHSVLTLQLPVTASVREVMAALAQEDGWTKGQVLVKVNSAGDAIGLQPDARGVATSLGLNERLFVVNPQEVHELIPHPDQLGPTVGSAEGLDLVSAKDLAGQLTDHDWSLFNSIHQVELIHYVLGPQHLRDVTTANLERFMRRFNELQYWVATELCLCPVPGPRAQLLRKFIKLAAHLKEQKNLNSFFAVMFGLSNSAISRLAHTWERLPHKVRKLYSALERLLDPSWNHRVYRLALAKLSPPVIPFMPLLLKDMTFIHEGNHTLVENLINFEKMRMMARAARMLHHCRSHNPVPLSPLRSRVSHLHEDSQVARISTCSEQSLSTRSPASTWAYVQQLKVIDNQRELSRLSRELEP
Sequence of Cytochrome P450 3A4 (Homo sapiens) (P08684 whole entry, looked up): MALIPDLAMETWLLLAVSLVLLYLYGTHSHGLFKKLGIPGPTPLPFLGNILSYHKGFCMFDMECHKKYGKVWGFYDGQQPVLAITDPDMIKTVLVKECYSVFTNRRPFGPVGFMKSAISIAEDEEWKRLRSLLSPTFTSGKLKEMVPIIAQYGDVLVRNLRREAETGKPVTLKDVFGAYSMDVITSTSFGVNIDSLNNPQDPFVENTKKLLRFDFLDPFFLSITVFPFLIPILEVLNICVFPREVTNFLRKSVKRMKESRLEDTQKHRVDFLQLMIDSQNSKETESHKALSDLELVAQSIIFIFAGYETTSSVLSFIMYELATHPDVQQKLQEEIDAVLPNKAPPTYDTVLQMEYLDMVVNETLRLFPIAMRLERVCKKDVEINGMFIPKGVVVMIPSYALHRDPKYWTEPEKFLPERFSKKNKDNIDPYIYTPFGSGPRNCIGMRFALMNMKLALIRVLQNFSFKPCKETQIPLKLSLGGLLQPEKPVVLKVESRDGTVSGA
Sequence of Dual specificity protein kinase CLK4 (Homo sapiens) (Q9HAZ1 whole entry, looked up): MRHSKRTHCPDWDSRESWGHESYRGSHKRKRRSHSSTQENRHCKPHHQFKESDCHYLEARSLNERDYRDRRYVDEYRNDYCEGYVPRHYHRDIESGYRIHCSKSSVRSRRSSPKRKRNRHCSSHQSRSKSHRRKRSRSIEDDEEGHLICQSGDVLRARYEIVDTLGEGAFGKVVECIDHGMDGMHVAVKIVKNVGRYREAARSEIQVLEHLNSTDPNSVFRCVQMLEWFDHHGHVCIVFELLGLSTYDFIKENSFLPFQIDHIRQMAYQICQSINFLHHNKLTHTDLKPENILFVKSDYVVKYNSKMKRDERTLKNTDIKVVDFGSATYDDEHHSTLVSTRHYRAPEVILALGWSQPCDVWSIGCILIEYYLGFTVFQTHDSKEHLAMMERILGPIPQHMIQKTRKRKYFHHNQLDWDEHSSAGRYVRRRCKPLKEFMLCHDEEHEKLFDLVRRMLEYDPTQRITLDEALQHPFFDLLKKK
Sequence of Rap guanine nucleotide exchange factor 4 (Homo sapiens) (Q8WZA2 whole entry, looked up): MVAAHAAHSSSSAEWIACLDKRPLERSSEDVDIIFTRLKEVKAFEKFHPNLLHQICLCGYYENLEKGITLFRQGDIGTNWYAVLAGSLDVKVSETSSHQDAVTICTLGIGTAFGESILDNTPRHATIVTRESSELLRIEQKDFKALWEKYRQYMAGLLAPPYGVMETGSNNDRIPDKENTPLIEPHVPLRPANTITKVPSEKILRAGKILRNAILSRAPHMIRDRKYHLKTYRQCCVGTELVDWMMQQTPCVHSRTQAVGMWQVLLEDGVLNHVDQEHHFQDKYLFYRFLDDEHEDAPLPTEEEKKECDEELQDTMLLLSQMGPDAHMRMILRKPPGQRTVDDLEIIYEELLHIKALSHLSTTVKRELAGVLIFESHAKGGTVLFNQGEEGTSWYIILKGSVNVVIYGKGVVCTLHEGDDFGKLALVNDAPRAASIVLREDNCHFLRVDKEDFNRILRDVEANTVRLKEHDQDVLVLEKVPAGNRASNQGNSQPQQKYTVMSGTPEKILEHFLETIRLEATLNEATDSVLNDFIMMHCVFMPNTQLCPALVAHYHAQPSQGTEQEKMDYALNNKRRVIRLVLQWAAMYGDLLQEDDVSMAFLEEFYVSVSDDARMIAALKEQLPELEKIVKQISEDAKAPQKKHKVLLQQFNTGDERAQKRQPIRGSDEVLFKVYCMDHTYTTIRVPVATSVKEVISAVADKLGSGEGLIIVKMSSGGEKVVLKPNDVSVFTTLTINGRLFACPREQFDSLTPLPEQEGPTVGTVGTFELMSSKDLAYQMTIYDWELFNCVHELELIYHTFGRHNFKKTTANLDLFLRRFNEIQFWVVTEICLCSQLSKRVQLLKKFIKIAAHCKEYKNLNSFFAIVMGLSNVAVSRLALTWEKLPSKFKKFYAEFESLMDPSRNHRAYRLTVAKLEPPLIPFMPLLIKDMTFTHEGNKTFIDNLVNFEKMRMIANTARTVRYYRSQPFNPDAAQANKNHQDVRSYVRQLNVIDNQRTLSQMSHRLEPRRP
Sequence of Cytochrome P450 1A2 (Homo sapiens) (P05177 whole entry, looked up): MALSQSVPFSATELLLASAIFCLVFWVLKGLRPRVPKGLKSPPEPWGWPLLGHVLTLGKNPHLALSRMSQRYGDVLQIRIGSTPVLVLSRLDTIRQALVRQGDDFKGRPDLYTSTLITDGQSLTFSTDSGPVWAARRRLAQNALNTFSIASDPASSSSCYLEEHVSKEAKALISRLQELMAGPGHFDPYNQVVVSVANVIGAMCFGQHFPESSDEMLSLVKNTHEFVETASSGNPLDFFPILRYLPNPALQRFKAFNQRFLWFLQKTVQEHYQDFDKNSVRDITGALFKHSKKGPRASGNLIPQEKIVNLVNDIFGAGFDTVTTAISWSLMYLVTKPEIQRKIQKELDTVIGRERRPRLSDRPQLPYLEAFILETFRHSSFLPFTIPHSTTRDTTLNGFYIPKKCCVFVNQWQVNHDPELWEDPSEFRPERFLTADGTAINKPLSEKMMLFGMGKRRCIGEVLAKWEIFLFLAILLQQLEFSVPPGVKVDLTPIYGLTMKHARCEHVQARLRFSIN
Sequence of Cytochrome P450 2D6 (Homo sapiens) (P10635 whole entry, looked up): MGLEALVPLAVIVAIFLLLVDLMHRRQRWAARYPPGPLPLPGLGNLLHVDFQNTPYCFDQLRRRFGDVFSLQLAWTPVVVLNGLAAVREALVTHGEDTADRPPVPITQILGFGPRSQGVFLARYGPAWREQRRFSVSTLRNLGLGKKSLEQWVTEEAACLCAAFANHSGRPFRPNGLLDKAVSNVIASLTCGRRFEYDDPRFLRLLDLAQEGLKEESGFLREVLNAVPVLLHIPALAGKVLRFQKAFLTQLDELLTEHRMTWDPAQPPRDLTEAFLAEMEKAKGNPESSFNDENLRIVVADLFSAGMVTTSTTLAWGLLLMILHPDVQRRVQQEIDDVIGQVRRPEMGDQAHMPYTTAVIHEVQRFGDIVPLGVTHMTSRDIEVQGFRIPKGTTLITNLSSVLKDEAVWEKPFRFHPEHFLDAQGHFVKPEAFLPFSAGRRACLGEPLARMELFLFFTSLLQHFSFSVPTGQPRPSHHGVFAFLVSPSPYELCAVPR

Cc1nc2sc(C(c3cccs3)N3CCN(C(=O)c4ccco4)CC3)c(O)n2n1 (stereo not drawn)
inactive: Potency [1] | Potency [2] | Potency [3] | Potency [4]

CN1CCN(c2ncc3nc(CCc4ccccc4)c(=O)n(Cc4cccs4)c3n2)CC1
inactive: Potency [5] > 11.4 µM | activity change, negative = inhibition [6] -5.44% | activity change, negative = inhibition [8] 4.5% | outcome [9] | Potency [10] > 9.22 µM | Potency [11] > 46 µM | Potency [12] | outcome [13] | Potency [1] | Potency [2] | Potency [3] | Potency [14]
active: Potency [7] 15.8 µM

COc1ccc2c(=O)c(OC)c(-c3ccccc3)oc2c1
inactive: outcome [13] | Potency [16] | Potency [17] | Potency [1] | Potency [2] | Potency [3]
active: Potency [15] 10 µM | Potency [14] 13.9 µM

Cc1oc2c(c1C(=O)c1ccccc1)C(=O)C(=O)c1ccccc1-2
inactive: Potency [2] | Potency [3] | Potency [4]
active: Potency [1] 42.6 µM

Nc1[nH]n2c(=O)cc(-c3ccccc3)nc2c1N=Nc1ccc(S(N)(=O)=O)cc1
inactive: Potency [1] | Potency [2] | Potency [3] | Potency [4]

Cn1c(N)c(C(=O)COC(=O)C2(c3ccc(Cl)cc3)CCCC2)c(=O)n(C)c1=O
inactive: Potency [1] | Potency [2] | Potency [3] | Potency [4]

COc1cccc(-c2cncnc2NCc2ccccc2OC)c1
active: Potency [7] 3.98 µM | Potency [15] 0.501 µM | Potency [18] 7.94 µM | Potency [19] 2 µM | Potency [20] 14.1 µM | Potency [21] 15.8 µM | Potency [22] 14.1 µM | Potency [14] 44.1 µM
inactive: activity change, negative = inhibition [6] -3.02% | activity change, negative = inhibition [8] 6.93% | outcome [9] | Potency [10] > 46 µM | Potency [11] > 46 µM | Potency [12] | Potency [1] | Potency [2] | Potency [3]

Nc1ccc(-c2c3ccc(=O)cc-3oc3cc(O)ccc23)cc1C(=O)O
inactive: Potency [1] | Potency [14]
active: Potency [23] 23.1 µM | Potency [2] 50.1 µM | Potency [3] 100 µM | Potency [24] 50.1 µM

COC(=O)[C@@]1(C)CCC[C@@]2(C)c3ccc(O)c(C(C)C)c3CCC21 (stereo partly drawn)
inactive: outcome [13] | Potency [16] | Potency [17] | Potency [1] | Potency [2] | Potency [3] | Potency [14]
active: Potency [15] 31.6 µM
